D1 agonist: human D1 receptor agonism. P21728. HEK293 T-REx D1 cells, calcium flux, agonist mode. activation, % at 2 µM. actives 1% (n = 360,000). AID 504660
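Tetracycline-induced HEK293 TREx D1 cells, force-coupled to calcium signalling, were dye-loaded with a no-wash calcium kit. Compound was pin-added after a 10 s baseline. Fluorescence was read kinetically at 1 cycle/s for 180 s, with calcium rises flagged as agonism.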
D1 PAM: potentiators of human D1 dopamine receptor. P21728. HEK293 TREx D1 cells, calcium flux, dopamine EC20 potentiation. actives 0.036% (n = 360,000). AID 504651. potentiation, % at 10 µM; in the data active means potentiation above about 30%
TRHR agonist: activates the human TRH receptor | P34981 | AID 493084 | actives 0.18% (n = 360,000) | TRHR cells, calcium flux fluo-8, FDSS agonist mode | activation, % at 2 µM
Target sequence (P34981 whole entry, looked up): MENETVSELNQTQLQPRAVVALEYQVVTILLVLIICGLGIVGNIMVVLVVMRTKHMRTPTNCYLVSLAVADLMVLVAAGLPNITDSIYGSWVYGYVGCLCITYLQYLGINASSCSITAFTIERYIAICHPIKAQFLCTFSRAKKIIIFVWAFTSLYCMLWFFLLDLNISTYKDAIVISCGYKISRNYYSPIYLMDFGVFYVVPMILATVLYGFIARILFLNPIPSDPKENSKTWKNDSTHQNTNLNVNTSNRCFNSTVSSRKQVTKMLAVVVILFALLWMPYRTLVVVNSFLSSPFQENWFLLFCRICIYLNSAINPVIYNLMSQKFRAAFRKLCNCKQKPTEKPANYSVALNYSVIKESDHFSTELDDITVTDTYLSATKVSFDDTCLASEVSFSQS
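Steps: seed TRHR cells overnight; add fluo-8 no-wash Ca dye, RT 30 min–1.5 h; record 10 s baseline; pin-transfer compounds; monitor fluorescence 1 cycle/s for the agonist window. Calcium increases flag candidate agonists.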
D1 antag: human D1 dopamine receptor antagonism. HEK293 TREx D1 cells, calcium flux, dopamine EC80; stronger effect = lower value. actives 3.2% (n = 360,000). AID 504652. activity change, negative = inhibition, % at 10 µM; in the data active means activity change below about -30%
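Antagonism measured as reduced calcium response to an EC80 dopamine addition following 180 s compound pre-read; cells were inducible HEK293 Trex D1 plated overnight at 30 C, read kinetically at 1 cycle/sec.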
TRHR PAM: allosteric enhancers of human TRH receptor. TRHR cells, fluo-8 calcium fluorescence, EC20 TRH enhancement. enhancement, % at 2 µM. actives 0.66% (n = 360,000). AID 493056. P34981; in the data active means enhancement above about 30%
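TRHR-expressing cells loaded with fluo-8 calcium dye were read kinetically (ex 480/em 530) during compound addition, then stimulated with an EC20 of TRH (10 nM final). Enhancement of the Gq-mediated intracellular calcium response was scored.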
Of the large screens only hits and unclear results are named; the others gave an inactive call. Most compounds without a hit are left out; they make up all but 4.6% or so of the library. Unless noted, no stated cut-off is given here; in the data, active means activation above about 30%; inactive means the rest.

CCN(CC)C(=O)/C(=C\c1ccc2c(c1)OCO2)NC(=O)c1ccc(Br)cc1	D1 antag -30.0
Cc1csc2c(N3CCN(C(=S)Nc4ccc(F)cc4F)CC3)ncnc12	D1 agonist 40, D1 antag -42
O=C(NC1CCN(Cc2ccccc2)CC1)C1CCCN(S(=O)(=O)c2cccc3nonc23)C1 (stereo unspecified)	TRHR PAM 36
COc1cccc(N2CC(NC(=O)COc3ccccc3F)CC2=O)c1 (stereo unspecified)	none (no result: D1 antag)
CCOCCc1nn2c(=O)cc(COC(=O)COc3ccc(C)c(C)c3)nc2s1	none
COc1ccc(NC(=O)c2oc3ccc(S(=O)(=O)N4CCCCC4)cc3c2C)cc1	none
Cc1onc(-c2ccccc2)c1C(=O)c1c[nH]c(C(=O)NCc2ccncc2)c1	D1 antag -89
COc1ccccc1N1CCN(S(=O)(=O)CCNC(=O)C2CC2)CC1	none
Cc1ccc(S(=O)(=O)Nc2ccc(C(=O)N3CCCC3)cc2)cc1	none
COc1ccc(/C=C(\NC(=O)c2ccc(OC)cc2)C(=O)NC(CCSC)C(=O)O)cc1 (stereo unspecified)	none
Cc1ccc(NC(=O)Cn2c(CCC(=O)O)ccc2-c2cccs2)cc1Cl	D1 antag -69
O=c1c2oc3ccccc3c2n(Cc2cccc(F)c2)c(=O)n1Cc1ccco1	none
CCCCOc1ccc(C(=O)NCC2(c3ccccc3)CCOCC2)cc1	D1 antag -40
Cc1[nH]c(C(=O)O)c(C)c1C(=O)OC(C)C	D1 antag -53.0
O=[N+]([O-])c1ccc(NC2CCCC2)cc1	none
COC(=O)c1ccc(NC(=O)CC2C(=O)N(c3ccc(F)cc3)C(=O)N2Cc2ccc(OC)cc2)cc1 (stereo unspecified)	none
O=C(CCC1N=C2c3ccccc3N=C(SCC(=O)Nc3ccccc3F)N2C1=O)NCc1cccs1 (stereo unspecified)	D1 antag -38
CC[N+]1=C(C)C(C)(C)c2cc(C)ccc21	D1 antag -34
O=C(CSc1nc2ccccc2[nH]1)Nc1ccc(N2CCOCC2)cc1	none
O=C(CSCc1ccccc1)Nc1ccc(S(=O)(=O)Nc2ncccn2)cc1	none
O=C(CSc1cn(CC(=O)N2CCCC2)c2ccccc12)Nc1ccccc1C(F)(F)F	D1 antag -44
COc1cc(/C=C(\C#N)c2nn(CCO)c(N)c2C#N)cc(OC)c1OC	TRHR PAM 33
Cc1cc(C)c(NC(=O)C2=COCCO2)c(C)c1	D1 antag -33
COc1ccc(Cl)cc1NC(=O)CN(C)C(=O)Cc1ccc2c(c1)CCC2	none
Cc1ccccc1N1CCN(CCCCN2C(=O)C3CCCN3C2=O)CC1 (stereo unspecified)	D1 antag -57.3
COc1cc(NC(=O)CSc2ccc(-c3sc(C)nc3C)nn2)cc(OC)c1	none
CCOC(=O)C1C(=O)CC(C)(O)C(C(=O)OCC)C1c1ccc(Br)cc1 (stereo unspecified)	D1 antag -30
CN(C)/C=N/c1nc2nccc(-c3cccnc3)n2n1	none
COc1ccc(CNc2nc3c(S(=O)(=O)c4ccccc4)nnn3c3ccc(Cl)cc23)cc1	none
Cc1ccc2oc(=O)c3cc(C(=O)N4CCN(c5ccccc5F)CC4)sc3c2c1	none
O=C(Cc1cccc2ccccc12)NCC(=O)Nc1ccccc1F	D1 antag -51
O=C(CN1C(=O)C2C3C=CC(C3)C2C1=O)OCC(=O)c1ccc(Br)cc1 (stereo unspecified)	D1 antag -43.3
CC(OC(=O)c1ccc(NC(=O)CC#N)cc1)C(=O)NC(=O)NC1CCCCC1 (stereo unspecified)	D1 antag -32
COc1ccccc1/C=C/C(=O)OCC(=O)Nc1ccccc1Sc1ccccc1	D1 agonist 50
COc1ccc(NC(=O)Cn2c(=O)n(-c3ccc(OC)cc3)c(=O)c3ccc(C(=O)NCc4ccc(C)cc4)cc32)cc1	none
O=C1COc2ccc(-c3cc(-c4ccc(F)cc4)c4c(n3)-c3ccccc3OC4)cc2N1	none
COc1cccc(Nc2nc(C#N)nc(NC3CCCC3)n2)c1	D1 antag -33
CN1CCC(N(C)S(=O)(=O)c2ccc(NC(=O)COc3ccc(Br)cc3Cl)cc2)CC1	D1 agonist 31, D1 antag -44
Cc1ccc(CNC(=O)Cn2c(=O)n(Cc3ccccc3)c(=O)c3c2c2cc(C)ccc2n3C)cc1	none
COc1ccccc1C(=O)NC(CCSC)C(=O)NCCCSc1ccccc1 (stereo unspecified)	D1 agonist 91.5
COc1ccc(OC)c(S(=O)(=O)N2CCN(S(=O)(=O)c3ccc4c(c3)OCCO4)CC2)c1	none
CCOC(=O)N1CCN(Cc2nc3c(c(=O)n(C)c(=O)n3C)n2Cc2cc(C)ccc2C)CC1	D1 antag -31.8
S=C(Nc1ccc(Br)cc1)NC1CCCC1	D1 antag -50
COc1ccccc1CNC(=O)c1ccc(C)s1	D1 antag -46
CCOc1ccc(-c2c(C)nn3c(C)c(C(=O)Nc4ccccc4C(=O)OC)cnc23)cc1OCC	none
Cc1ccc(CN2C(=O)C(=O)c3cc(Br)cc(C)c32)cc1	D1 antag -49.0
COc1ccc(CN2CCN(c3ccccc3OC)CC2)c(OC)c1	D1 antag -45.7
O=C(COc1ccc2ccccc2c1)NNC(=O)Cc1ccccc1	none
Cc1ccc(CNC(=O)C2CCN(S(=O)(=O)c3cn(C)cn3)CC2)cc1	none
CCCCCCc1cc2cc(S(=O)(=O)c3ccc(F)c(Cl)c3)c(=O)oc2cc1O	D1 agonist 51
CC(Sc1nnnn1-c1ccccc1)C(=O)Nc1ccc(N2CCN(C)CC2)cc1 (stereo unspecified)	D1 antag -37.4
Cc1cc(C)n2c(SCc3ccc(Cl)cc3Cl)nnc2n1	D1 agonist 41.6
CCOc1ccc(NC(=O)/C(C#N)=C/c2ccc(N3CCCC3)c(C)c2)cc1	D1 agonist 377, TRHR agonist 32
C=CCNC(=O)c1onc(CSc2ccc(F)cc2)c1C(=O)O	D1 antag -34
CCOC(=O)c1ccccc1NC(=O)N1CCC(CN2CCCCC2)CC1	none
Cc1nc(-c2ccccc2)sc1C(=O)CSc1ccc(Br)cc1	D1 antag -36.5
COc1ccc(-c2nc(NC(=O)C3=NN(c4cccc(C)c4)C(=O)CC3)sc2C)cc1	none
O=[N+]([O-])c1ccc(N/N=C2/CCCCC2c2ccccn2)cc1 (stereo unspecified)	D1 antag -59
CNCc1ccccc1Sc1cccc2ccccc12	D1 agonist 59
CC1CCCCN1C(=O)CSc1nc(-c2ccccc2)cn1N (stereo unspecified)	none
COc1ccc(NC(=O)N2CCCCCC2)cc1	D1 antag -37
CC(=O)c1ccc(S(=O)(=O)N2CCN(c3nc(-c4cccnc4)nc4ccccc34)CC2)cc1	TRHR PAM 35 (no result: D1 PAM)
Cc1ccccc1NS(=O)(=O)c1ccc(Br)s1	D1 agonist 49.9
CCc1ccc(CNC(=O)c2cnc3sc(N4CCCC4)nn3c2=O)cc1	none
CCOC(=O)c1sc(NC(=O)CN2C(=O)NC3(CCC(C)CC3)C2=O)c(C(=O)OCC)c1C (stereo unspecified)	none

Screening results as filed in PubChem BioAssay.
